Records with an inconclusive call do not appear. More than one record can exist for a structure, and the calls need not agree. Activity calls are given as the source filed them. How the source made its calls, unless noted: active means hit-call score of the fitted dose curve at least 0.9, where 1 is the maximum; inconclusive means response in the unintended direction; inactive means score below 0.9.

The nature of assay [1]: TOX21_p53_BLA_p2_viability: Viability Assessment in the Tox21 HCT-116 p53 Agonism Beta-lactamase Assay, Phase 2 (AID 2283591).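 Further: actives lower the ATP signal meaning cytotoxicity.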 The essentials:
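Cytotoxicity readout: CellTiter-Glo ATP luminescence, 30 min at room temperature, after the beta-lactamase read. Cells were HCT116 exposed 16 h at 37C to compounds pin-transferred at 217-fold dilution from DMSO stocks.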

Assay [2] concerns the target Cellular tumor antigen p53 (Homo sapiens) (UniProt P04637). In words: TOX21_p53_BLA_p2_ratio: Tox21 HCT-116 p53 Agonism Beta-lactamase Assay, Ratio, Phase 2 (AID 2283592). In a few lines: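 An inducible beta-lactamase reporter in HCT116 cells signals p53 pathway activation. After 16 h chemical exposure at 37C, cells load CCF4-AM substrate for 2 h at room temperature; activity is the cleaved/uncleaved emission ratio relative to DMSO.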

Assay [3] in a line: TOX21_p53_BLA_p3_viability: Viability Assessment in the Tox21 HCT-116 p53 Agonism Beta-lactamase Assay, Phase 3 (AID 2283593).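 Further: cells exposed to compound for 16 h before reading.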 The essentials:
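Cellular ATP was quantified by CellTiter-Glo luminescence, read after 30 min at room temperature. Beforehand, HCT116 cells (4000/well) received compound 5 h post-seeding, 217-fold diluted from DMSO, then incubated 16 h at 37C.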

Assay [4] has as its target Cellular tumor antigen p53 (Homo sapiens) (UniProt P04637). In words: TOX21_p53_BLA_p3_ratio: Tox21 HCT-116 p53 Agonism Beta-lactamase Assay, Ratio, Phase 3 (AID 2283596). In a few lines:
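HCT116 p53-bla cells (4000/well) given compound in DMSO (217-fold dilution) after 5 h, incubated 16 h at 37C. CCF4-AM substrate 2 h at room temperature; 460/530 nm emission ratio, gain fitted against DMSO.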

A short description of assay [5]: TOX21_p53_BLA_p4_viability: Viability Assessment in the Tox21 HCT-116 p53 Agonism Beta-lactamase Assay, Phase 4 (AID 2283597).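 Further: hits lower the luminescence signal meaning cytotoxicity.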 The essentials:
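Compound exposure of HCT116 cells lasts 16 h at 37C, 5% CO2, with DMSO stocks diluted 217-fold. Cellular ATP is then quantified by CellTiter-Glo luminescence after 30 min at room temperature.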

For assay [6], the target named is Cellular tumor antigen p53 (Homo sapiens) (UniProt P04637). In words: TOX21_p53_BLA_p5_ratio: Tox21 HCT-116 p53 Agonism Beta-lactamase Assay, Ratio, Phase 5 (AID 2283599). The essentials: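 Beta-lactamase reporter ratio (blue 460 nm over green 530 nm, 405 nm excitation) after 2 h CCF4-AM loading, in HCT-116 cells exposed 16 h at 37 C to compounds pinned at 217-fold dilution. Increases relative to DMSO baseline scored.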
Cellular tumor antigen p53 (Homo sapiens), sequence (P04637 whole entry, looked up): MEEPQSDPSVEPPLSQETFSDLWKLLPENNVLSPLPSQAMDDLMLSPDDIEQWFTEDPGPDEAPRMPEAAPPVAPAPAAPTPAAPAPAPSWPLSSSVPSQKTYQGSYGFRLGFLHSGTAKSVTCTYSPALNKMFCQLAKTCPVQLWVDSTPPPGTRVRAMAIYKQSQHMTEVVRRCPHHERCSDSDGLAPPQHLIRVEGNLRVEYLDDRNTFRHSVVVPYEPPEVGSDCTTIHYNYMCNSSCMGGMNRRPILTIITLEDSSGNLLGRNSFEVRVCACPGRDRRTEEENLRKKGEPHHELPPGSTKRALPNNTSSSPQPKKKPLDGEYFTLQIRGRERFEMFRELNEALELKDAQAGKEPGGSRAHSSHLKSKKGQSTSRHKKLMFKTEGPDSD

For assay [7], the target named is Norway rat Vesicular Monoamine Transporter (VMAT2), neurotransmitter transporter, Slc18a2 (gene 25549) (UniProt Q01827). In words: NVS_TR_rVMAT2: NovaScreen (NVS) Transporter Assay for Norway rat Vesicular Monoamine Transporter (VMAT2), neurotransmitter transporter (AID 2283376).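 Further: actives lower the bound radioligand signal below the DMSO level.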 In a few lines:
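Tissue: rat forebrain extract. Format: competitive radioligand binding, cell-free. Timepoint: 1 h. Readout: filter radiodetection/scintillation. Screen: 25 uM in duplicate, then concentration series for actives. Baseline: DMSO.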

Assay [8] in a line: CCTE_Shafer_MEA_dev_firing_rate_mean: CCTE's Neural Network Formation Assay for Mean Firing Rate, Shafer Lab (AID 2284031; active means hit-call score of the fitted dose curve at least 0.9, where 1 is the maximum; inactive means score below 0.9). In a few lines:
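Developing rat cortical networks on MEA plates undergo 12-day compound exposure. Firing frequency, averaged across active electrodes, is integrated as area under the curve over four recording days, referenced to DMSO.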

A short description of assay [9]: CCTE_Shafer_MEA_dev_per_burst_spike_percent: CCTE's Neural Network Formation Assay for Percent of Spikes in a Burst, Shafer Lab (AID 2284032; active means hit-call score of the fitted dose curve at least 0.9, where 1 is the maximum; inactive means score below 0.9). In a few lines: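 Rat primary cortical neurons on 16-electrode MEA wells, dosed from plating day 0 for 12 days with renewal on DIV 5 and 9; spikes-in-bursts percentage averaged over bursting electrodes, collapsed as AUC across days 5, 7, 9, 12; loss direction versus DMSO.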

Assay [10] can be described thus: CCTE_Shafer_MEA_dev_burst_rate: CCTE's Neural Network Formation Assay for Burst Rate, Shafer Lab (AID 2284042; active means hit-call score of the fitted dose curve at least 0.9, where 1 is the maximum; inactive means score below 0.9). The essentials:
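Rat primary cortical cultures on PEI/laminin MEA; compound from plating, re-dosed at DIV 5, 9 media change. Single-electrode bursts/recording length, well mean of active electrodes; AUC over DIV 5–12 recordings; loss-of-signal vs DMSO.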

A short description of assay [11]: CCTE_Shafer_MEA_dev_bursting_electrodes_number: CCTE's Neural Network Formation Assay for Number of Bursting Electrodes, Shafer Lab (AID 2284043). In a few lines:
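Read-out is the per-well number of electrodes bursting at least once every 2 minutes, recorded on days 5, 7, 9 and 12 and collapsed by trapezoidal area under the curve. Cultures were primary rat cortical neurons on MEA plates, treated continuously from plating.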

Assay [12] can be described thus: CCTE_Shafer_MEA_dev_per_burst_interspike_interval: CCTE's Neural Network Formation Assay for Burst Interspike Interval, Shafer Lab (AID 2284044; active means hit-call score of the fitted dose curve at least 0.9, where 1 is the maximum; inactive means score below 0.9;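 further: mean spike spacing inside bursts as AUC over recordings on days 5 7 9 12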). The essentials:
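Developmental network-formation MEA in primary rat cortical cultures with exposure spanning days 0–12. Within-burst ISI is averaged per well and integrated across recording days by area under the curve, with DMSO as negative control baseline.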

Assay [13] can be described thus: CCTE_Shafer_MEA_dev_burst_duration_mean: CCTE's Neural Network Formation Assay for Mean Burst Duration, Shafer Lab (AID 2284045; active means hit-call score of the fitted dose curve at least 0.9, where 1 is the maximum; inactive means score below 0.9). The essentials: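 Read-out: average first-to-last-spike interval within single-electrode bursts, averaged over bursting electrodes per well, then summarised as area under the curve across days 5, 7, 9 and 12. Developing rat cortical networks were exposed from day 0.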

Assay [14] can be described thus: CCTE_Shafer_MEA_dev_interburst_interval_mean: CCTE's Neural Network Formation Assay for Mean Interburst Interval, Shafer Lab (AID 2284046; active means hit-call score of the fitted dose curve at least 0.9, where 1 is the maximum; inactive means score below 0.9;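 further: well-mean interburst interval of bursting electrodes as AUC over four recording days; curve fitted for decrease in interburst interval relative to DMSO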). The essentials:
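Rat cortical neurons, 1.5 x 10^5 cells/well, 48-well MEA; compound from day 0 through DIV 12, media and treatment renewed DIV 5/9. Recordings DIV 5, 7, 9, 12; well-mean interburst interval → trapezoidal AUC, loss direction vs DMSO.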

Assay [15] can be described thus: CCTE_Shafer_MEA_dev_inter_network_spike_interval_mean: CCTE's Neural Network Formation Assay for Mean Inter-network Spike Interval, Shafer Lab (AID 2284047; active means hit-call score of the fitted dose curve at least 0.9, where 1 is the maximum; inactive means score below 0.9). In a few lines:
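Primary rat cortical neurons on PEI-coated 48-well MEAs (16 electrodes/well) were exposed from plating day 0 to DIV 12, with dosing renewed at DIV 5 and 9. Recordings at DIV 5, 7, 9, 12 were collapsed by trapezoidal AUC, loss-of-signal fit vs DMSO.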

The nature of assay [16]: CCTE_Shafer_MEA_dev_network_spike_number: CCTE's Neural Network Formation Assay for Number of Network Spikes, Shafer Lab (AID 2284048; active means hit-call score of the fitted dose curve at least 0.9, where 1 is the maximum; inactive means score below 0.9;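 further: synchronized bursts across electrodes counted on days 5 7 9 12 and integrated as AUC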). In a few lines: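 Developing networks of primary rat cortical neurons are treated over 12 days starting at plating, with media and compound fully replaced on DIV 5 and 9. Network spike counts from four recording days are integrated as trapezoidal AUC.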

Assay [17] can be described thus: CCTE_Shafer_MEA_dev_network_spike_peak: CCTE's Neural Network Formation Assay for Mean Number of Electrodes in Network Spike, Shafer Lab (AID 2284049; active means hit-call score of the fitted dose curve at least 0.9, where 1 is the maximum; inactive means score below 0.9). In a few lines:
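Rat cortical primary culture, 1.5 x 10^5 cells/well, 48-well MEA (16 electrodes/well). Dosing day 0 through DIV 12, full media/compound exchange DIV 5, 9. AxIS adaptive spike detection; AUC over days 5/7/9/12; loss-of-signal vs DMSO.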

Assay [18] can be described thus: CCTE_Shafer_MEA_dev_spike_duration_mean: CCTE's Neural Network Formation Assay for Mean Spike Duration, Shafer Lab (AID 2284051; active means hit-call score of the fitted dose curve at least 0.9, where 1 is the maximum; inactive means score below 0.9;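 further: mean network spike duration pooled as area under curve over DIV 5 to 12 recordings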). In a few lines: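 Rat cortical primary cultures, 48-well MEA (16 electrodes/well); compound from plating, renewed DIV 5, 9. Network spike duration (AxIS adaptive detector) recorded DIV 5/7/9/12, combined as trapezoidal AUC; loss direction vs DMSO.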

Assay [19] in a line: CCTE_Shafer_MEA_dev_network_spike_duration_std: CCTE's Neural Network Formation Assay for Standard Deviation of Network Spike Duration, Shafer Lab (AID 2284052; active means hit-call score of the fitted dose curve at least 0.9, where 1 is the maximum; inactive means score below 0.9;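 further: hits are decreases in network spike duration SD versus DMSO vehicle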). In a few lines:
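Rat cortical cultures, 1.5 x 10^5 cells/well, exposed continuously from plating to DIV 12 with media/compound renewal at DIV 5, 9. Spontaneous activity recorded DIV 5/7/9/12, AxIS adaptive spike detector; AUC across days; negative direction vs DMSO.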

Assay [20] in a line: CCTE_Shafer_MEA_dev_per_network_spike_spike_number_mean: CCTE's Neural Network Formation Assay for Mean Number of Spikes in a Network Spike, Shafer Lab (AID 2284053; active means hit-call score of the fitted dose curve at least 0.9, where 1 is the maximum; inactive means score below 0.9). The essentials:
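Rat cortical primary cultures on 48-well MEA; compound from day 0, re-dosed with full media change DIV 5, 9. Recorded DIV 5, 7, 9, 12; spikes in 0.05 s window at network-spike peak ÷ total network spikes; AUC; loss vs DMSO.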

Assay [21] can be described thus: CCTE_Shafer_MEA_dev_per_network_spike_spike_percent: CCTE's Neural Network Formation Assay for Percent of Spikes in a Network Spike, Shafer Lab (AID 2284054; active means hit-call score of the fitted dose curve at least 0.9, where 1 is the maximum; inactive means score below 0.9). In a few lines: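 Rat primary cortical cultures, 1.5 x 10^5 cells/well on MEA. Continuous compound exposure d0–12, medium/compound renewed DIV 5, 9. Network-spike spike % (0.05 s peak window), AUC over 4 recordings, DMSO baseline.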

A short description of assay [22]: CCTE_Shafer_MEA_dev_LDH: CCTE's Lactate Dehydrogenase Assay for Cytotoxicity in the Neural Network Formation Assay, Shafer Lab (AID 2284068).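 Further: exposure for twelve days from plating with re-dosing on DIV 5 and 9.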 In a few lines:
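Rat cortical primary neurons, MEA culture; dosing day 0–12, full medium plus compound exchange DIV 5, 9. Read-out: LDH enzyme activity, spectrophotometric. DMSO = negative control/baseline; signal loss → cytotoxicity.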

Assay [23] is described as follows: CCTE_Shafer_MEA_dev_AB: CCTE's Alamar Blue Assay for Cytotoxicity in the Neural Network Formation Assay, Shafer Lab (AID 2284083).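 Further: resazurin reduction fluorescence as viability of cultured neurons; twelve days of exposure from plating with re-dosing on DIV 5 and 9.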 The essentials: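 Rat cortical primary cultures, 1.5 x 10^5 cells/well on MEA; continuous compound exposure over 12 days of network development, re-dosed with full medium change DIV 5 and 9. Alamar Blue fluorescence; loss of signal = cytotoxicity vs DMSO baseline.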
In general terms: Alamar Blue is a resazurin reagent that responds to reducing activity.

Assay [24] can be described thus: CCTE_Shafer_MEA_dev_mutual_information_norm: CCTE's Neural Network Formation Assay for Mutual Information Normalization, Shafer Lab (AID 2284091; active means hit-call score of the fitted dose curve at least 0.9, where 1 is the maximum; inactive means score below 0.9). In a few lines:
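Developing rat cortical networks on 16-electrode MEA wells are treated throughout formation (DIV 0–12). Shared electrode information is recorded four times, converted to area-under-curve, and fitted for decreases against DMSO vehicle.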

The nature of assay [25]: CCTE_Shafer_MEA_dev_correlation_coefficient_mean: CCTE's Neural Network Formation Assay for Mean Correlation Coefficient, Shafer Lab (AID 2284093; active means hit-call score of the fitted dose curve at least 0.9, where 1 is the maximum; inactive means score below 0.9). The essentials: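 Rat cortical cultures, 1.5 x 10^5 cells/well, dosed from day 0 for 12 days. Spontaneous spikes recorded DIV 5/7/9/12; electrode-pair correlation coefficients averaged, AUC taken. Fit in loss direction vs DMSO.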

Norway rat Vesicular Monoamine Transporter (VMAT2), neurotransmitter transporter, Slc18a2 (gene 25549), sequence (Q01827 whole entry, looked up): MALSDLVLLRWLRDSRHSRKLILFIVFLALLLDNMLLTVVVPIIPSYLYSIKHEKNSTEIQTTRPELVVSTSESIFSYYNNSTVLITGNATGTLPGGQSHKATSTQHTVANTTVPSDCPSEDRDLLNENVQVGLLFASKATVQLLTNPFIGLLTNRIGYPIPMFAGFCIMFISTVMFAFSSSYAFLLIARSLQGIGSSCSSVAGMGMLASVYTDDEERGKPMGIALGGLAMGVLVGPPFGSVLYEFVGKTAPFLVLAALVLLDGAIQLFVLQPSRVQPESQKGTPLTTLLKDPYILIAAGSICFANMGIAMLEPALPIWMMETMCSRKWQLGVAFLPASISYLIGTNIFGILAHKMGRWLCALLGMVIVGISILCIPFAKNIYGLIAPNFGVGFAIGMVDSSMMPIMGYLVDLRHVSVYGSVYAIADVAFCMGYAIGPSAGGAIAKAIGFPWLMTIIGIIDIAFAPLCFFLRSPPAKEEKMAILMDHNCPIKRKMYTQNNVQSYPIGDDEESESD

Consider `CC[C@H](N)c1ccccc1`, for which the call in assay [1], in assay [2], in assay [3], in [4], in [5] and in assay [6] was inactive.
Regarding `CCCSC(=O)Cl`, the result in assay [1] was inactive.
One may read the AC50 as the midpoint of the concentration-response curve, whichever way the signal moves. In the case of `CCCCCCCCCCCCCCCCCCn1cc[n+](C)c1`, the result in assay [1], in [3], in assay [4], in assay [5] and in assay [6] was inactive. The AC50 in assay [2] is 8.42 µM (active).
As for `C[Si](C)O[Si](C)C`, the outcome in assay [7] was inactive.
Regarding `COC(=O)c1cncn1C(C)c1ccccc1` (stereo not drawn), the outcome in assay [1], in [2], in assay [3], in assay [4], in assay [5] and in [6] was inactive.
For `CCOP(=O)(O)OCC` (tested in a mixture with another compound), the concentration at half-maximal activity (AC50) in assay [1] is 72.3 µM (active); in assay [3], 28.7 µM (active); in assay [5] it was 83 µM (active). Besides, the call in [1], in assay [3], in assay [8], in assay [9], in assay [10] and in assay [11] was inactive. Besides, the outcome in [12], in [13], in [14], in assay [15], in [16] and in [17] was inactive. The compound was called inactive in assay [18], in assay [19], in assay [20], in assay [21], in assay [22] and in assay [23]. Further, the compound was classed as inactive in assay [24] and in [25].

(Values after PubChem BioAssay (EPA / NIEHS).)
